Rows were chosen to be rich in hits. Some 0.7% of all compounds tested hit in one or more screens of this group.
Vif-A3G inh: blocks the Vif interaction with human APOBEC3G | Q9HC16 | HeLa A3G-eYFP + Vif (tagged APOBEC3G with the HIV-1 protein that degrades it), YFP fluorescence, overnight | Potency, µM (titrated, usually from 46.1 µM), for the others: at the top dose activity, negative = active, actives largely listed as inhibitors | hit rate 0.076% among 410,000; note: % is set by controls: 0 for no effect and ±100 for the full control effect; nearly all actives have a fitted effect of over 60% in size
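HeLa cells stably expressing Vif and C-terminally eYFP-tagged A3G, seeded overnight at 37 deg C, then exposed to compound by pintool overnight at 37 deg C. Rise in yellow fluorescence (Ex 488/Em 500-530, Acumen) marks blocked Vif-driven A3G degradation.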
GLS inh: inhibitors of human glutaminase (GLS). O94925. GLS enzymatic activity, qHTS titration. Potency, µM (series often up to 45.5 µM), without a hit: top-dose activity change, negative = inhibition, actives largely listed as inhibitors. hit rate 0.21% among 410,000; note: % is set by controls: 0 for no effect and ±100 for the full control effect
Target sequence (O94925 whole entry, looked up): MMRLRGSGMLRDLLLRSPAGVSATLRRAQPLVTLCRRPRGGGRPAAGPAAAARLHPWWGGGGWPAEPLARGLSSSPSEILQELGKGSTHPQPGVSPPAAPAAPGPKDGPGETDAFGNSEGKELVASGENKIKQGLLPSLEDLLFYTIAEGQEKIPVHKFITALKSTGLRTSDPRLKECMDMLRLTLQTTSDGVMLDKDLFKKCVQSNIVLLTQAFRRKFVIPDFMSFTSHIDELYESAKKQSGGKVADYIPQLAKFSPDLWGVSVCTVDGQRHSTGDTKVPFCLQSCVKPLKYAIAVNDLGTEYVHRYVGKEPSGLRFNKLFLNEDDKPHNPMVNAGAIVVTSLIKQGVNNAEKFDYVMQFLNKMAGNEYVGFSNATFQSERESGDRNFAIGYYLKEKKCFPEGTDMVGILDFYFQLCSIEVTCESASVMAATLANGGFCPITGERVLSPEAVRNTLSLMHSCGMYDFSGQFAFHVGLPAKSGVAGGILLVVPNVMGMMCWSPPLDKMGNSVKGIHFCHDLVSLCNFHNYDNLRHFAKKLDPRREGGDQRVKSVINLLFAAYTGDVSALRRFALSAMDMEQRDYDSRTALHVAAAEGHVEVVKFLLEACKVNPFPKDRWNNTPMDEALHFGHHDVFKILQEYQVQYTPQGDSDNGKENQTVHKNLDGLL
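Glutamate formation by hKGA was monitored fluorometrically using coupled glutamate oxidase, HRP and Amplex Red. Substrate was added as 1 mM L-glutamine solution; incubation was 30 min at RT after an initial read.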
Vif-A3F inh: Vif-A3F binding inhibition | HeLa A3F-eYFP + Vif (tagged APOBEC3F with the HIV-1 protein that degrades it), YFP fluorescence increase | hit rate 0.2% among 390,000 | Potency, µM (highest dose often 46.1 µM), for the others: at the top dose activity, negative = active | AID 602313; note: % of control where 0% means no effect; nearly all actives have a fitted effect of over 65% in size
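Fluorescence increase (Ex 488/Em 500-530) after overnight compound treatment at 37 deg C flags inhibition of Vif-driven A3F-eYFP loss in stable HeLa A3F-eYFP/Vif cells seeded overnight beforehand.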
Epigenetic derep: derepresses silenced GFP reporter in murine cells; murine LDR cells, GFP reporter derepression, 30 h; Potency, µM (series often up to 53.9 µM), inactives show at the top dose GFP activation, most hits filed as activators; hit rate 0.2% among 280,000; AID 1865; note: % of control where 0% means no effect; nearly all actives have a fitted effect of over 60% in size
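In this reporter-derepression format, murine cells bearing a silenced integrated CMV-GFP locus incubate with test compound (30 h, 37 C), then are washed and imaged; fluorescent objects of 20–120 um count as induced cells.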
PINK1 modulator: modulators of PINK1 expression; PINK1 immunofluorescence, high-content cytometry, 24 h; Potency, µM (series often up to 76.6 µM), for the others: at the top dose activation (PINK1 increase), actives largely listed as activators; hit rate 0.2% among 410,000; AID 624263; active = well fitted activation curve with a large enough effect; inconclusive = small, poorly fitted or top-dose-only effect; cell line not stated here; note: % of control where 0% means no effect; nearly all actives have a fitted effect of over 65% in size
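PINK1 protein, normally rapidly degraded, was detected by immunofluorescence after 24 hour compound treatment of a stable cell line. Titration data (5 concentrations) came from laser-scanning cytometry, with CCCP-treated wells as controls.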
Numbers without * were called inactive; ? = inconclusive; . = no result shown; [ ] = another dose, or the depositor's remark. Unless noted, calls come from the whole dose curve; as a rule, active = well fitted curve in the direction sought with a large enough effect; inconclusive = small, poorly fitted or top-dose-only effect, or another doubt; inactive = no such curve, though single readings can be large; an effect the other way counts as inactive or inconclusive. Potency is the fitted concentration of half-maximal effect.

SMILES | Vif-A3G inh | GLS inh | Vif-A3F inh | Epigenetic derep | PINK1 modulator
COc1ccc(CNC(=O)CSc2ncc3c(n2)-c2cc(Cl)ccc2N(Cc2ccccc2)S3(=O)=O)cc1OC | -2.4% | 4.1% | 0.1% | 22.4µM* | 0.2%
O=c1[nH]c(CN2CCN(c3ccccc3)CC2)nc2scc(-c3ccccc3)c12 | ? | 16.2% | 22.4µM* | ? | 8.8%
COc1cccc(Cn2c3ccc(NC(=O)CCc4ccc(F)cc4)cc3c(=O)n2C)c1 | 3.98µM* | 2.2% | . | . | 9.9%
CC(C)c1ccc(N=c2c([N+](=O)[O-])nn(-c3ccc4c(c3)OCCO4)n2O)cc1 | -11.2% | 11.2µM* | -13.5% | -2.3% | .
CC(=O)Nc1sc(C)c(C)c1C(=O)OCC(=O)Nc1ccccc1 | ? | 0.9% | 11.2µM* | . | ?
C[C@@H]1O[C@@]2(CS1)CN1CCC2CC1 | . | 0.2% | . | . | .
COc1ccc(C(=O)Nc2c(O)ccc3ccccc23)cc1OC | 7.0% | -28.8% | 4.8% | . | 2.6%
COc1ccc(N=Cc2c(O)n(-c3ccc(OC)cc3)c(=O)c3ccccc23)cc1 | -0.6% | 0.0% | 11.2µM* | ? | ?
CC1(C)CC(=O)C(C(c2ccc(F)cc2)C2C(=O)CC(C)(C)CC2=O)C(=O)C1 | 0.7% | -1.4% | -16.1% | -0.6% | -0.6%
CCCCN1C(=O)c2cccc3cc(O)cc(c23)C1=O | -11.8% | 3.3% | 1.26µM* | . | 4.1%
CCSC1=N/C(=C\C=C2/Oc3ccccc3N2CC)C(=O)S1 | 7.08µM* | 18.1% | 6.31µM* | 11.2µM* | 18.5%
O=[N+]([O-])c1ccc(NC(=S)NCCc2ccccc2)cc1 | -2.1% | -8.0% | -1.7% | -0.9% | ?
COc1cc(/C=C/C(=O)O)ccc1O | -0.8% | 17.7% | 3.6% | 0.8% | 0.1%
COc1ccc(-n2c(C)cc(/C=C3\SC(=S)NC3=O)c2C)cc1 | -21.0% | -0.9% | 10µM* | 25.1µM* | 31.6µM*
CN(C)c1ccc(/C=C/c2cc[n+](C)c3ccc4ccccc4c23)cc1 | 9.2% | . | . | . | 4.47µM*
COc1cccc(/C=C(\C#N)c2nc3ccccc3[nH]2)c1OCC(=O)O | -1.1% | 3.0% | 1.1% | . | -0.4%
COc1ccc(C2CC(c3ccncc3)=NN2c2ccc(S(N)(=O)=O)cc2)cc1 (stereo not drawn) | ? | 1.6% | 11.2µM* | . | 1.1%
O=C(N/N=C/c1ccc(N2CCOCC2)s1)c1ccc(O)cc1 | 0.2% | 62.6% | 1.0% | . | 4.0%
COc1ccccc1CCC(=O)Nc1ccc2c(c1)c(=O)n(C)n2Cc1ccc(F)cc1 | ? | 4.8% | . | . | 0.7%
N#C/C(=C(/O)c1cccc(F)c1)c1nc2ccccc2s1 | 0.4% | 12.8% | 4.0% | -1.6% | 39.8µM*
CCN1c2ccccc2NC2C1C(C(C)=O)C(=O)N2c1ccc(Cl)cc1 (stereo not drawn) | ? | 13.7% | 22.4µM* | 25.1µM* | 5.2%[38.3 µM]
Oc1sc(C=Nc2ccccc2)c2ccccc12 | 11.2µM* | 20.5% | 25.1µM* | ? | -2.7%
CCCCN1C(=O)/C(=C/C=C2\N(C)c3ccccc3C2(C)C)SC1=S | . | . | . | 2.51µM* | .
COc1ccc(C)cc1Nc1n[n+](-c2ccccc2)c(-c2cc([N+](=O)[O-])cc(OC)c2O)s1 | -9.2% | 0.3% | 22.4µM* | . | 8.0%
O=C(Nc1cccc(N2CCC(NCc3cnn(-c4ccccc4)n3)CC2)c1)c1cccnc1 | . | . | . | . | -0.6%
N#C/C(=C\c1c(Cl)cccc1Cl)c1nc2ccccc2[nH]1 | -1.4% | -1.5% | -0.5% | -0.3% | ?
CC#CCC(C)[C@H](O)/C=C/C1[C@H](O)C[C@@H]2C/C(=C\CCCC(=O)O)C[C@H]12 (stereo partly drawn) | . | -6.7% | . | . | .
CCSC1=N/C(=C\c2ccc3c(c2)OCO3)C(=O)S1 | 2.1% | 1.6% | . | 1.2% | -2.4%
CCn1c(-c2ccccc2F)nc2cc(NC(C)=O)cc(C(=O)N3CCC[C@H]3C(=O)OC)c21 | . | . | . | . | 1.8%
CCN(Cc1ccncc1)Cc1ccc2c(c1)CN(C(=O)c1ccc(C)cc1)CCO2 | . | . | . | . | -0.3%

Compound activity deposited in PubChem BioAssay by National Center for Advancing Translational Sciences (NCATS).
